Measured values: PubChem BioAssay (EPA / NIEHS)
Results filed as inconclusive are left out. A structure can be active in one record and inactive in another. Activity calls are given as the source filed them. How the source made its calls, unless noted: active means hit-call score of the fitted dose curve at least 0.9, where 1 is the maximum; inconclusive means response in the unintended direction; inactive means score below 0.9.

Key:
[1] = biological target: human Retinoic Acid Receptor gamma (RARg), RARG (gene 5916) (UniProt P13631); test: ATG_RARg_TRANS: Attagene TRANS-FACTORIAL HepG2 Assay for human Retinoic Acid Receptor gamma (RARg) (AID 2283009)
Chain of human Retinoic Acid Receptor gamma (RARg), RARG (gene 5916) (P13631 whole entry, looked up, the tested form may be a part): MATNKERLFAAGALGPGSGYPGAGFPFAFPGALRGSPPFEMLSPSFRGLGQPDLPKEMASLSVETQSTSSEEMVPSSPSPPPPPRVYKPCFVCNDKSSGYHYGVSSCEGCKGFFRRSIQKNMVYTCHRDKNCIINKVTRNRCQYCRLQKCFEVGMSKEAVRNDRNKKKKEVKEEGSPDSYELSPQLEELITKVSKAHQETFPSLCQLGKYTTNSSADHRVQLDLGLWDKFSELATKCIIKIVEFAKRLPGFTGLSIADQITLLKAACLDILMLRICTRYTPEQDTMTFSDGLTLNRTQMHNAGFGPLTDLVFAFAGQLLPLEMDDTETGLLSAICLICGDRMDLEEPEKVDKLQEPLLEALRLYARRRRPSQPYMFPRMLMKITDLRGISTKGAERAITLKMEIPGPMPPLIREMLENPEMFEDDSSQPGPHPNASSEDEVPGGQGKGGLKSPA
In short: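 HepG2 cells transiently transfected with multiplexed reporter units expressing chimeric RARg-GAL4 and GAL4-UAS-driven reporters; 24 h compound exposure. Reporter mRNA quantified by RT-PCR with fluorescent labelling and capillary electrophoresis; gain-of-signal fitted relative to DMSO baseline.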

[2] = biological target: Estrogen receptor beta (Homo sapiens) (UniProt Q92731); test: OT_ER_ERbERb_0480: Odyssey Thera (OT) 8-hour HEK293T Protein-Complementation Assay for Estrogen Receptor-beta/-beta Homodimer (AID 2283357);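 further: active means signal gain over DMSO baseline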
Chain of Estrogen receptor beta (Homo sapiens) (Q92731 whole entry, looked up, the tested form may be a part): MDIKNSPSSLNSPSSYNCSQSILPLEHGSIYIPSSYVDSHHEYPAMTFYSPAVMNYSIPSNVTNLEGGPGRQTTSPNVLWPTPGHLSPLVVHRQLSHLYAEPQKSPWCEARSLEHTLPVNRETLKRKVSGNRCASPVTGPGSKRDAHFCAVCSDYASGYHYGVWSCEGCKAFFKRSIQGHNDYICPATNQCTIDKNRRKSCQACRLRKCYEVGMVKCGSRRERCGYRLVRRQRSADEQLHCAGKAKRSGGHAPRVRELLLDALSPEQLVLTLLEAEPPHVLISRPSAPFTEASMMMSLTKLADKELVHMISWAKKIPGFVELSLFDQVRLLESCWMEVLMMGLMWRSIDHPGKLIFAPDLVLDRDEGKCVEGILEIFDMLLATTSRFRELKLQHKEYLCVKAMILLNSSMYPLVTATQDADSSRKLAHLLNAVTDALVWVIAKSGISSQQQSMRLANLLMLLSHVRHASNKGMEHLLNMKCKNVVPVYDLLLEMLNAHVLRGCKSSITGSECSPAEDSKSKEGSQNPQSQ
In short: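 Readout: increase in mean fluorescence intensity (nucleus for agonists; nucleus plus cytoplasm for antagonists) relative to DMSO, from a reporter-fragment complementation of human ER-beta LBD homodimer in HEK293T cells dosed 8 hours.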

[3] = biological target: Estrogen receptor beta (Homo sapiens) (UniProt Q92731); test: OT_ER_ERbERb_1440: Odyssey Thera (OT) 24-hour HEK293T Protein-Complementation Assay for Estrogen Receptor-beta/-beta Homodimer (AID 2283380);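 further: fluorescence gain from ER beta LBD homodimer complementation read by laser scanning cytometry; scored as signal increase over DMSO baseline for both agonists and antagonists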
In short: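 HEK293T cells stably expressing human ER-beta LBD (aa 310-547) PCA homodimer pair, dosed 24 h; formaldehyde-fixed, Draq5-stained. Readout: increase in nuclear (agonist) or nuclear plus cytoplasmic (antagonist) fluorescence intensity versus DMSO, gain-of-signal fitting.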

[4] = biological target: Retinoic acid receptor RXR-alpha (Homo sapiens) (UniProt P19793); test: OT_NURR1_NURR1RXRa_0480: Odyssey Thera (OT) 8-hour HEK293T Protein Complementation Assay for Nurr1/retinoid X receptor (RXR) (AID 2283385)
Chain of Retinoic acid receptor RXR-alpha (Homo sapiens) (P19793 whole entry, looked up, the tested form may be a part): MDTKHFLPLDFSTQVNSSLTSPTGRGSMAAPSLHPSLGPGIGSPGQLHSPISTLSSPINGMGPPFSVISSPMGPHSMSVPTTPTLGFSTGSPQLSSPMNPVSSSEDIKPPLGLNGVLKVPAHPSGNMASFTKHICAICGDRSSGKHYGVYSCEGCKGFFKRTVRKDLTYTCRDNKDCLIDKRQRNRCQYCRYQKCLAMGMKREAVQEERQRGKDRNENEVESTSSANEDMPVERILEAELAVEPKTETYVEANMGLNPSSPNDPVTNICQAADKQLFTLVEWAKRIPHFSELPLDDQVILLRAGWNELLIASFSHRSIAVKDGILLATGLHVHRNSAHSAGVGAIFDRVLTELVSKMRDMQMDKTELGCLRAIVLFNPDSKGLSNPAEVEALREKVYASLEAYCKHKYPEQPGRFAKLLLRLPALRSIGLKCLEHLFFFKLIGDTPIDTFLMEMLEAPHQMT
In short: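 HEK293T cells expressing Nurr1 and RXRα fused to reporter fragments were dosed with compound for 8 hours. Complex formation was read as fluorescence intensity and analysed as gain of signal against DMSO as baseline.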

[5] = biological target: Retinoic acid receptor RXR-alpha (Homo sapiens) (UniProt P19793); test: OT_NURR1_NURR1RXRa_1440: Odyssey Thera (OT) 24-hour HEK293T Protein Complementation Assay for Nurr1/retinoid X receptor (RXR) (AID 2283386)
In short: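 HEK293T cells were dosed with compound and read 24 h later by fluorescence intensity in a protein-fragment complementation format, where Nurr1–RXRα interaction reconstitutes a split reporter. Activity was fitted as gain of signal relative to DMSO baseline.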

[6] = ACEA_AR_agonist_AUC_viability: ACEA Biosciences xCELLigence Real-Time Cell Analysis on Androgen Receptor Agonism for Viability (AID 2283775);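 on AC50: viability read 80 hours after compound addition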
In short: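 Read-out is area under the impedance curve at 80 h post-dose in 22Rv1 cells, with DMSO as baseline and signal loss taken as reduced viability. Compounds ran in duplicate from 100 uM final.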

[7] = ACEA_ER_AUC_viability: ACEA Biosciences xCELLigence Real-Time Cell Analysis on Estrogen Receptor Agonism for Viability (AID 2283782);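 further: continuous compound exposure with impedance area under curve over 80 h; hit means loss of impedance signal meaning reduced cell growth or viability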
In short: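 T-47D human breast cells in phenol red-free RPMI1640 with 10% charcoal-stripped FBS were dosed with an 8-point 1:4 dilution series from 100 uM top final concentration, in duplicate. Impedance-based growth was followed for 80 h; AUC analysed versus DMSO.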

[8] = CCTE_Harrill_HTTr_CellCount_MCF7: CCTE's Cell Proliferation Assessment for the High-Throughput Transcriptomics (HTTr) Platform, Harrill Lab (AID 2284012);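 further: cells exposed to compound for six hours; intended direction is loss of nuclei count meaning fewer cells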
In short: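 MCF-7 cells were exposed for 6 h to an eight-point dilution series; Hoechst-labeled nuclei were counted by high content imaging. Curves were fitted bidirectionally against DMSO as negative control and baseline, with signal loss indicating reduced cell count.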

[9] = biological target: Steroid hormone receptor ERR1 (Homo sapiens) (UniProt P11474); test: ATG_ERRa_TRANS: Attagene TRANS-FACTORIAL HepG2 Assay for human Estrogen-Related Receptor alpha (ERRa) (AID 2282971); conditions: HepG2 Attagene TRANS reporter, ERRa transactivation
Chain of Steroid hormone receptor ERR1 (Homo sapiens) (P11474 whole entry, looked up, the tested form may be a part): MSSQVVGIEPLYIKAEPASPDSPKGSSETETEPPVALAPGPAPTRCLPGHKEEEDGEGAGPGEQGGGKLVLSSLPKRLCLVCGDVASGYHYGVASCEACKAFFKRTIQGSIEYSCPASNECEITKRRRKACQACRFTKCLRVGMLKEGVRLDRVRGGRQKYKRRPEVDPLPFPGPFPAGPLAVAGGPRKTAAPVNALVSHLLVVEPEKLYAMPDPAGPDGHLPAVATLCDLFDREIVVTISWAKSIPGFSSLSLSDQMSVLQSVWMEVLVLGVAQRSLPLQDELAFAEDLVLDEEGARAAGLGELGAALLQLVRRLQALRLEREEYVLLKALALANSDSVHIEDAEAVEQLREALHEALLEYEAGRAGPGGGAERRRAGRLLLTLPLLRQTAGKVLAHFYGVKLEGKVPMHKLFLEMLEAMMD
In short: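 HepG2 cells transiently transfected with GAL4-UAS reporter units and chimeric NR-Gal4 constructs; after 24 hour compound incubation, reporter mRNA quantified by RT-PCR, fluorescent labelling and capillary electrophoresis, gain of signal versus DMSO.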

[10] = ATG_ERE_CIS: Attagene CIS-FACTORIAL HepG2 Assay for Estrogen Response Element (ERE) (AID 2282940; active means hit-call score of the fitted dose curve at least 0.9, where 1 is the maximum; inactive means score below 0.9); conditions: HepG2 ERE cis-reporter, Attagene RNA transcript; actives raise or lower the signal
In short: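 HepG2, transient cis-reporter units, 24 h exposure. RNA isolated, oligo(dT) RT, reporter-specific PCR, FAM extension, HpaI cut, CE detection. Gain/loss-of-signal vs DMSO.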

[11] = biological target: human Retinoic Acid Receptor beta (RARb), RARB (gene 5915) (UniProt P10826); test: ATG_RARb_TRANS: Attagene TRANS-FACTORIAL HepG2 Assay for human Retinoic Acid Receptor beta (AID 2283004)
Chain of human Retinoic Acid Receptor beta (RARb), RARB (gene 5915) (P10826 whole entry, looked up, the tested form may be a part): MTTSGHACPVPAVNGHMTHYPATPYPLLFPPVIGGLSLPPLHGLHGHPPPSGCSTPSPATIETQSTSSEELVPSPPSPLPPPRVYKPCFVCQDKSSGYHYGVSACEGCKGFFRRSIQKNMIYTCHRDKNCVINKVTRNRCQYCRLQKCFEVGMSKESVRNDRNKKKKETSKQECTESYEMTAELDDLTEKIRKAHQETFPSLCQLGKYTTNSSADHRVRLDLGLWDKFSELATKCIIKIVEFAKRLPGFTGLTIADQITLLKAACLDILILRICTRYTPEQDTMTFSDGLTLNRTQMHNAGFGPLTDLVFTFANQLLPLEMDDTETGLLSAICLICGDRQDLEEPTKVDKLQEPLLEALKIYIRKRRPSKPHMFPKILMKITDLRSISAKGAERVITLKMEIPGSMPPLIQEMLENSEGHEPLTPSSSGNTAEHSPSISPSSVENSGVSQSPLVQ
In short: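 HepG2 cells were transiently transfected with GAL4-UAS reporter units that report activity of exogenous chimeric NR-Gal4 proteins, then exposed to compound for 24 h. Reporter mRNA was quantified by RT-PCR with capillary electrophoresis fluorescence, as gain of signal over DMSO.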

[12] = ACEA_AR_antagonist_AUC_viability: ACEA Biosciences xCELLigence Real-Time Cell Analysis on Androgen Receptor Antagonism for Viability (AID 2283776);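 further: 22Rv1 human prostate cancer cells growing on impedance electrode plates; area under impedance growth curve at 80 h after dosing as viability; hits lower the growth signal relative to DMSO meaning cytotoxicity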
In short: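 Viability endpoint from label-free cell-index monitoring: 22Rv1 cultures treated with an eight-point 1:4 dilution series starting at 100 uM final, AUC at 80 h fitted against DMSO.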

[13] = biological target: Peroxisome proliferator-activated receptor gamma (Homo sapiens) (UniProt P37231); test: OT_PPARg_PPARgSRC1_0480: Odyssey Thera (OT) 8-hour Protein-Complementation Assay for Peroxisome Proliferator-activated Receptor Gamma / SRC-1 Co-activator (AID 2283387)
Chain of Peroxisome proliferator-activated receptor gamma (Homo sapiens) (P37231 whole entry, looked up, the tested form may be a part): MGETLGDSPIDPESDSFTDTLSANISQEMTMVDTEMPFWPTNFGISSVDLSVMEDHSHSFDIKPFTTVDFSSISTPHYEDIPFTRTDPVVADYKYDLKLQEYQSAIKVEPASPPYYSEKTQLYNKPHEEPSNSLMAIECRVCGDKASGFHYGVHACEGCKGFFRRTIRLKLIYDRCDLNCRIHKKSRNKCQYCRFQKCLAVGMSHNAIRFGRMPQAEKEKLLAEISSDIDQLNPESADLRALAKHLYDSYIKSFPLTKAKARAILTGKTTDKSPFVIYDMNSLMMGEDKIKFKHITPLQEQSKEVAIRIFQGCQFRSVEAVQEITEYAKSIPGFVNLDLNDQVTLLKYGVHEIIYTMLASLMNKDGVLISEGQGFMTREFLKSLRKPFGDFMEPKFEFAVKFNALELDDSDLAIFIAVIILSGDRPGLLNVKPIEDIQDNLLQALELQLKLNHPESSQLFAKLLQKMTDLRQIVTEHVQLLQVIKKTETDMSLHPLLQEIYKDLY
In short: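 Split-YFP (IFP1/IFP2) PPARg/SRC-1 reporter, HEK293T, 37 °C, 5% CO2; 8 h compound; formaldehyde fix + Draq5; high-content imaging, N/C ratio, ≥350 cells/image, positive direction vs DMSO.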

[14] = biological target: Peroxisome proliferator-activated receptor gamma (Homo sapiens) (UniProt P37231); test: OT_PPARg_PPARgSRC1_1440: Odyssey Thera (OT) 24-hour Protein-Complementation Assay for Peroxisome Proliferator-activated Receptor Gamma/ SRC-1 Co-activator (AID 2283388)
In short: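 HEK293T transiently transfected with PPARg/SRC-1 split-Venus YFP fusions 48 h before dosing, then treated 24 h at 37C. Fixed cells imaged; nuclear/cytoplasmic 488 nm fluorescence ratio, gain of signal versus DMSO.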

[15] = read-out: Interleukin-8 (IL8), CXCL8 (gene 3576); test: BSK_3C_IL8: BioMAP Diversity Plus: 3C Assay for Interleukin-8 (IL8) Biomarker Activity (AID 2283020; active means hit-call score of the fitted dose curve at least 0.9, where 1 is the maximum; inactive means score below 0.9); conditions: primary human endothelial cells (HUVEC); actives raise or lower the signal
In short: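 Primary human umbilical vein endothelial cells (3C system) were exposed to test chemical for 24 h, then IL-8 was quantified by ELISA. Responses were fitted bidirectionally against DMSO vehicle as baseline.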

[16] = read-out: Pselectin, SELP (gene 6403); test: BSK_4H_Pselectin: BioMAP Diversity Plus: 4H Assay for Pselectin Biomarker Activity (AID 2283026; active means hit-call score of the fitted dose curve at least 0.9, where 1 is the maximum; inactive means score below 0.9); conditions: primary human endothelial cells (HUVEC); actives raise or lower the signal
In short: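 Primary human umbilical vein endothelial cells were exposed to test chemical for 24 h, then cell-surface P-selectin was quantified by ELISA. Activity was fitted bidirectionally against DMSO as negative control and baseline.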

[17] = read-out: Macrophage colony-stimulating factor (MCSF), CSF1 (gene 1435); test: BSK_CASM3C_MCSF: BioMAP Diversity Plus: CASM3C Assay for Macrophage colony-stimulating factor (MCSF) Biomarker Activity (AID 2283044; active means hit-call score of the fitted dose curve at least 0.9, where 1 is the maximum; inactive means score below 0.9;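 further: M-CSF protein amount quantified by ELISA after 24 h exposure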); conditions: primary human coronary artery smooth muscle cells; actives raise or lower the signal
[18] = read-out: Low-density lipoprotein receptor (LDLR), LDLR (gene 3949); test: BSK_CASM3C_LDLR: BioMAP Diversity Plus: CASM3C Assay for Low-density lipoprotein receptor (LDLR) Biomarker Activity (AID 2283045; active means hit-call score of the fitted dose curve at least 0.9, where 1 is the maximum; inactive means score below 0.9;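 further: LDLR protein level on the cell surface quantified by ELISA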); conditions: primary human coronary artery smooth muscle cells; actives raise or lower the signal
[19] = read-out: Monokine induced gamma interferon (MIG), CXCL9 (gene 4283); test: BSK_CASM3C_MIG: BioMAP Diversity Plus: CASM3C Assay for Monokine induced gamma interferon (MIG) Biomarker Activity (AID 2283048; active means hit-call score of the fitted dose curve at least 0.9, where 1 is the maximum; inactive means score below 0.9;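 further: MIG protein level measured by ELISA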); conditions: primary human coronary artery smooth muscle cells; actives raise or lower the signal
[20] = read-out: serum amyloid A (SAA), SAA1 (gene 6288); test: BSK_CASM3C_SAA: BioMAP Diversity Plus: CASM3C Assay for serum amyloid A (SAA) Biomarker Activity (AID 2283049; active means hit-call score of the fitted dose curve at least 0.9, where 1 is the maximum; inactive means score below 0.9;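 further: SAA protein level quantified by ELISA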); conditions: primary human coronary artery smooth muscle cells; actives raise or lower the signal

## COC(=O)[C@]1(C)CCC[C@@]2(C)[C@H]1CC=C1C=C(C(C)C)CC[C@@H]12
[1]
  outcome: inactive
[2]
  outcome: inactive
[3]
  outcome: inactive
[4]
  AC50: 71.6 µM (active)
[5]
  outcome: inactive
[6]
  AC50: 0.333 µM (active)

## CCCCCCOC(=O)CCCCCCCC(=O)OCCCCCC
[7]
  AC50: 50 µM (active)

## O=C(C1CCCCC1)N1CC(=O)N2CCc3ccccc3C2C1 (centres undefined)
[1]
  outcome: inactive
[8]
  outcome: inactive

## CC/C=C\CCCCCO
[9]
  outcome: inactive

## C=CC(C)(CCC=C(C)C)OC(=O)c1ccccc1 (centres undefined)
[7]
  AC50: 72.6 µM (active)

## CC(=O)c1nccs1
[10]
  AC50: 4.94 µM (active)
[11]
  outcome: inactive

## O=C(O)c1ccccc1C(=O)O
[10]
  outcome: inactive
[11]
  outcome: inactive
[5]
  outcome: inactive
[6]
  outcome: inactive
[12]
  outcome: inactive
[7]
  outcome: inactive

## C/C=C(\C)C(=O)OCC/C=C\CC
[11]
  outcome: inactive
[7]
  outcome: inactive

## C1=CCC=C1
[4]
  outcome: inactive
[6]
  outcome: inactive
[12]
  outcome: inactive

## O=C(OCc1ccccc1)c1ccccc1
[9]
  outcome: inactive
[4]
  outcome: inactive
[13]
  outcome: inactive
[14]
  outcome: inactive

## Brc1ccc(Oc2ccc(Br)cc2)cc1
[7]
  AC50: 65.4 µM (active)

## CC(C)CC(=O)CC(C)CC(C)C (centres undefined)
[15]
  outcome: inactive
[16]
  AC50: 30.1 µM (active)
[17]
  AC50: 34.6 µM (active)
[18]
  outcome: inactive
[19]
  AC50: 32.1 µM (active)
[20]
  outcome: inactive

## COC(=O)CCSCCC(=O)OC
[1]
  outcome: inactive

## Oc1ccc(Oc2ccccc2)cc1
[10]
  AC50: 1.54 µM (active)

## CCO[Si](CCCN)(OCC)OCC
[10]
  outcome: inactive
[9]
  outcome: inactive
[13]
  outcome: inactive
[14]
  outcome: inactive
[6]
  outcome: inactive

## CCCCCCCC#N
[9]
  outcome: inactive
[1]
  outcome: inactive

## Nc1nnc(-c2ccc([N+](=O)[O-])o2)o1
[10]
  outcome: inactive

## Cc1cccnc1
[15]
  outcome: inactive
[16]
  outcome: inactive
[17]
  outcome: inactive
[18]
  outcome: inactive
[19]
  outcome: inactive
[20]
  outcome: inactive
[2]
  outcome: inactive
[3]
  outcome: inactive
[5]
  outcome: inactive
[13]
  outcome: inactive
[14]
  outcome: inactive
[12]
  outcome: inactive

## NC(N)=Nc1nc(CSCCC(N)=NS(N)(=O)=O)cs1
[10]
  AC50: 26.1 µM (active)
[9]
  outcome: inactive
[8]
  outcome: inactive

## CN1CCCC1
[10]
  outcome: inactive
[11]
  outcome: inactive
[1]
  outcome: inactive
[7]
  outcome: inactive

## [O-][n+]1ccc(Cl)cc1
[11]
  outcome: inactive

## O=C(O)c1cc(Cl)cc(Cl)c1O
[8]
  outcome: inactive

## CCC(C)=NO
[11]
  outcome: inactive
[15]
  outcome: inactive
[16]
  outcome: inactive
[17]
  outcome: inactive
[18]
  outcome: inactive
[19]
  outcome: inactive
[20]
  outcome: inactive
[2]
  outcome: inactive
[3]
  outcome: inactive
[4]
  outcome: inactive
[5]
  outcome: inactive
[6]
  outcome: inactive
[12]
  AC50: 50 µM (active)
[7]
  outcome: inactive
[8]
  outcome: inactive

## CC1=C(CC(=O)O)c2cc(F)ccc2/C1=C\c1ccc(S(C)=O)cc1 (centres undefined)
[8]
  outcome: inactive

## CCC(C)C1N=C(C)C(C)S1 (centres undefined)
[9]
  outcome: inactive

## CC[N+](CC)(CC(=O)Nc1c(C)cccc1C)Cc1ccccc1 (tested in a mixture with another compound)
[15]
  outcome: inactive
[16]
  outcome: inactive
[17]
  AC50: 5.41 µM (active)
  outcome: inactive
[18]
  AC50: 0.591 µM (active)
  outcome: inactive
[19]
  outcome: inactive
[20]
  outcome: inactive
[4]
  outcome: inactive
[5]
  outcome: inactive
[13]
  outcome: inactive
[14]
  outcome: inactive
[6]
  outcome: inactive
[12]
  outcome: inactive
[8]
  outcome: inactive

## C1CN(CCOCCN2CCOCC2)CCO1
[15]
  AC50: 9.48 µM (active)
  outcome: inactive
[16]
  outcome: inactive
[17]
  outcome: inactive
[18]
  outcome: inactive
[19]
  AC50: 1.82 µM (active)
  outcome: inactive
[20]
  outcome: inactive

## CC(C)CC(=O)CC(C)C
[2]
  outcome: inactive
[3]
  outcome: inactive
[5]
  outcome: inactive
